NOMO-1 viab: NOMO-1 AML cell viability reduction, primary screen, STK33 inhibitor project, CellTiter-Glo luminescence. NOMO-1 AML viability, 72 h. inhibition, % (no concentration beside the values). actives 7.5% (n = 37,000); in the data active means inhibition above about 80%
Shh pathway inh: Hedgehog pathway signaling inhibitors, primary screen, luminescence, Shh-LIGHT2 cells, Gli-luciferase; Shh-LIGHT2 Gli-luciferase reporter, 30 h; inhibition, % (test concentration not listed); actives 2.1% (n = 22,000); AID 2313, 2010;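 active means mean inhibition across valid replicates above about 65%, limit read from the data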;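 further: pathway switched on by Shh-conditioned medium diluted 1 in 25 in low serum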
PD-1 reversal: activators reversing PD-1 mediated T-cell inhibition, primary screen, luminescence, primary human CD4 T cells, PD-L1 beads; CellTiter-Glo 96 h; activation, % (test concentration not listed); 29,000 tested, under 10 active; call rule not given here;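 further: 0% = median vehicle wells and 100% = positive control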
The depositor's hits bear a star; ? = inconclusive; · = no result given. Only some compounds are listed: those with a hit (about 7.7% of all), similar ones and a draw of the others.

SMILES	NOMO-1 viab	Shh pathway inh	PD-1 reversal
CCC(C)C1NC(=O)C(CC(C)C)NC(=O)C(CC(=O)O)NC(=O)C(C(C)C)NC(=O)C(CC(C)C)NC(=O)C(CC(C)C)NC(=O)C(CCC(N)=O)NC(=O)CC(CCCCCCCCCC(C)C)OC1=O (configuration not stated)	·	77*	·
N/C(=N/C(=S)Nc1ccccc1)N1CCOCC1	8	-36	2
CN(C)CCCn1cc(C2=C(c3c[nH]c4ccccc34)C(=O)NC2=O)c2ccccc21	?	32	·
C[C@H]1CN([C@@H](C)CO)C(=O)c2cccc(NC(=O)Nc3ccc(C(F)(F)F)cc3)c2O[C@H]1CN(C)Cc1ccc(Oc2ccccc2)cc1	75	-13	·
Cc1cc(C)c(C)c(OCC(O)Cn2cnc3ccccc32)c1 (configuration not stated)	56	·	·
C=C(C)[C@@H]1CC[C@]2(C(=O)O)CC[C@]3(C)[C@H](CCC4[C@@]5(C)CCC(=O)C(C)(C)C5C(O)C[C@]43C)C12 (some centres not stated)	104*	-21	-2
COc1ccc(C(=O)CSc2n[nH]c(-c3ccc(C)cc3)n2)cc1	14	·	·
Cn1cc(C2=C(c3cn(CCCSC(=N)N)c4ccccc34)C(=O)NC2=O)c2ccccc21	142*	44	-9
C[C@@H]1CCCCO[C@@H](CN(C)S(C)(=O)=O)[C@@H](C)CN([C@H](C)CO)C(=O)c2cc(NS(=O)(=O)c3ccc(F)cc3)ccc2O1	15	74*	1
CC(=O)O[C@H]1C(=O)[C@@]2(C)C([C@H](OC(=O)c3ccccc3)[C@]3(O)C[C@H](OC(=O)[C@H](O)[C@@H](NC(=O)c4ccccc4)c4ccccc4)C(C)=C1C3(C)C)[C@]1(OC(C)=O)CO[C@@H]1C[C@@H]2O (some centres not stated)	98*	-43	-2
C[C@@H]1CN([C@@H](C)CO)C(=O)c2cccc(NC(=O)Nc3ccc(C(F)(F)F)cc3)c2O[C@@H]1CN(C)C(=O)Nc1ccc(F)cc1	50	-6	-1
CCC(C)c1ccc(NC(=O)c2ccc(N(CC)CC)cc2)cc1 (configuration not stated)	120*	-18	1
COc1cccc(N(CC(=O)Nc2ccc(OC)c(Cl)c2)S(C)(=O)=O)c1	-6	·	3
Cc1ccc(-c2nnc(SCC(=O)Nc3ccc(Br)c(C)c3)n2C)cc1	19	·	0
C[C@@H]1CN([C@@H](C)CO)C(=O)Cc2cc(NS(=O)(=O)c3ccc(Cl)cc3)ccc2O[C@@H]1CN(C)Cc1ccc(-c2ccccc2)cc1	22	8	2
C[C@@H]1CN([C@H](C)CO)C(=O)c2cccc(NC(=O)Nc3ccccc3)c2O[C@H]1CN(C)Cc1ccc(C(F)(F)F)cc1	91*	-7	·
Cc1cccc(Cl)c1OC(=O)c1cc(C(C)(C)C)nn1C	68	-9	-1
CC(Oc1ccc(Cl)cc1Cl)C(=O)Nc1cccc(-c2nnc(-c3ccccc3)o2)c1 (configuration not stated)	35	·	4
C[C@H](CO)N1C[C@H](C)[C@H](CN(C)Cc2ccc(-c3ccccc3)cc2)Oc2ccc(NC(=O)Nc3ccc(C(F)(F)F)cc3)cc2CC1=O	126*	-25	-3
CC(=O)Nc1cccc(-c2nnc(SCC(=O)Nc3ccccc3F)n2C)c1	4	·	4
O/N=C(\Cn1cncn1)c1ccc(Cl)cc1Cl	20	-6	0
COc1ccc(CN(C)C[C@@H]2Oc3ccc(NS(=O)(=O)c4ccc(F)cc4)cc3CC(=O)N([C@H](C)CO)C[C@H]2C)cc1	17	·	·
C[C@@H]1CN([C@H](C)CO)C(=O)c2cccc(NC(=O)Nc3ccc(C(F)(F)F)cc3)c2O[C@@H]1CN(C)Cc1ccncc1	8	-8	-1
C[C@H]1CN([C@@H](C)CO)C(=O)c2cc(NC(=O)Nc3ccc4c(c3)OCO4)ccc2O[C@@H]1CN(C)Cc1ccc(C(F)(F)F)cc1	11	4	2
COc1ccc(NC(=O)Nc2ccc3c(c2)CC(=O)N([C@H](C)CO)C[C@@H](C)[C@@H](CN(C)S(=O)(=O)c2ccc(OC)cc2)O3)cc1	-14	13	·
SMILES	NOMO-1 viab	Shh pathway inh	PD-1 reversal
C[C@@H]1CN([C@H](C)CO)C(=O)c2cccc(NC(=O)Nc3ccc4c(c3)OCO4)c2O[C@@H]1CN(C)Cc1ccc(Oc2ccccc2)cc1	32	-14	·
COc1ccc(Cn2c(C)cc(O)cc2=O)cc1OC	30	4	1
COC(=O)c1ccccc1NC(=O)c1cccc(NC(=O)COc2cc(C)c(Cl)c(C)c2)c1C	102*	·	·
C[C@@H]1CN([C@H](C)CO)C(=O)Cc2cc(NC(=O)C3CCCCC3)ccc2O[C@H]1CN(C)Cc1ccc(Oc2ccccc2)cc1	81*	35	·
COc1ccc(-c2nnc(SCC(N)=O)n2-c2cccc(C(F)(F)F)c2)cc1OC	-7	·	0
COc1ccc(C(=O)CSc2nnc(-c3ccccc3)n2-c2ccc(Br)cc2)cc1	26	·	·
Cc1ccc(C)c(NC(=O)C2CN(S(=O)(=O)c3ccccc3)CCN2S(=O)(=O)c2ccccc2)c1 (configuration not stated)	41	·	-1
Cc1cc(Br)c(NC(=O)CSc2ncn(-c3ccccc3)n2)cc1C	-21	·	1
C[C@@H]1CN([C@H](C)CO)C(=O)c2cccc(NC(=O)Nc3ccc(C(F)(F)F)cc3)c2O[C@@H]1CN(C)C(=O)Nc1ccccc1	105*	16	-4
COc1ccc(C(=O)CC2(O)C(=O)N(Cc3ccc(Cl)c(Cl)c3)c3ccccc32)cc1OC (configuration not stated)	43	·	1
O=C(CSc1nc2ccccc2o1)N1N=CCC1c1ccccc1 (configuration not stated)	7	·	·
Cc1ccccc1NC(=O)CN(c1ccc(Br)cc1)S(C)(=O)=O	25	·	-1
CC1=CC(C)(C)Nc2ccc(OC(=O)CN3C(=O)c4cccc([N+](=O)[O-])c4C3=O)cc21	115*	·	-13
Cc1ccc(S(=O)(=O)Nc2ccc3c(c2)CC(=O)N([C@@H](C)CO)C[C@H](C)[C@@H](CN(C)Cc2ccccc2)O3)cc1	91*	-6	0
C[C@H](CO)N1C[C@H](C)[C@H](CN(C)Cc2ccc(C(=O)O)cc2)Oc2ccc(NC(=O)Nc3ccc(C(F)(F)F)cc3)cc2C1=O	-15	-47	1
Cc1ccc(S(=O)(=O)Nc2ccc3c(c2)C(=O)N([C@@H](C)CO)C[C@H](C)[C@H](CN(C)Cc2ccc(C(=O)Nc4ccccc4N)cc2)O3)cc1	110*	·	-1
O=C(O)CCC(=O)N1N=C(c2cccs2)CC1c1ccco1 (configuration not stated)	0	·	0
C[C@@H]1CN([C@H](C)CO)C(=O)c2cccc(NC(=O)c3ccc(-c4nccs4)cc3)c2O[C@H]1CN(C)S(=O)(=O)c1ccc(Cl)cc1	7	76*	·
C[C@@H]1CN([C@H](C)CO)C(=O)c2cccc(NC(=O)c3nc4ccccc4s3)c2O[C@H]1CN(C)Cc1ccc(-c2ccccc2)cc1	53	-3	·
C[C@H](CO)N1C[C@H](C)[C@H](CN(C)Cc2ccccc2)Oc2c(NC(=O)Nc3ccc4c(c3)OCO4)cccc2C1=O	84*	-42	0
COC(=O)[C@@H](NC(=O)c1cc(C)on1)C(C)C	22	-49	0
COC(=O)c1c(C)cc2c(c(C)c1=O)OC1(C2)C(C)CCC2C(C)(C)OC(=O)C=CC21C (configuration not stated)	107*	-51	-10
CS(=O)(=O)N(CC(=O)Nc1ccc2c(c1)OCCO2)c1cc(Cl)c(Cl)cc1Cl	12	·	·
C[C@H]1CN([C@@H](C)CO)C(=O)c2cccc(NC(=O)Nc3ccccc3)c2O[C@@H]1CN(C)Cc1ccc(Cl)c(Cl)c1	64	-5	0
C[C@@H]1CN([C@H](C)CO)C(=O)Cc2cc(NC(=O)CCCCCC(=O)Nc3ccccc3N)ccc2O[C@H]1CN(C)Cc1ccc2c(c1)OCO2	49	·	0
C[C@H](CO)N1C[C@H](C)[C@@H](CN(C)C(=O)NC2CCCCC2)Oc2c(NC(=O)Nc3ccc(C(F)(F)F)cc3)cccc2C1=O	85*	-44	-2

From PubChem
